Data from ChEMBL document CHEMBL1157539, “Thousands of chemical starting points for antimalarial lead identification” (Nature, 2010).

Key:
Type in all cases: functional
Plasmodium falciparum [1] = test: GSK_TCMDC: Inhibition of Plasmodium falciparum 3D7 in whole red blood cells, using parasite LDH activity as an index of growth. Test compounds present at 2uM
Plasmodium falciparum [2] = test: GSK_TCMDC: Inhibition of Plasmodium falciparum Dd2 in whole red blood cells, using parasite LDH activity as an index of growth. Test compounds present at 2uM
HepG2 = test: GSK_TCMDC: Percent inhibition of human HepG2 cell line. Test compounds present at 10uM.

SMILES	Inhibition (Plasmodium falciparum [1]) [%]	Inhibition (Plasmodium falciparum [2]) [%]	Inhibition (HepG2) [%]
COc1ccc2c(c1)CCN(CCN1CCC(CNC(=O)c3ccc(-c4ccc(C#N)cc4)cc3)CC1)C2	100	51	40
CC(C)(C(=O)NCCC1CCN(CCCCCNC(=O)/C=C/c2ccc(Cl)c(Cl)c2)CC1)c1ccc(Cl)cc1	89	33	92
CN1CCN(Cc2ccc(-c3ccc4c(Nc5ccc(F)cc5Cl)ccnc4c3)o2)CC1	100	100	8
COc1cc(NCC(CN)Cc2ccc3c(c2)OCO3)nc2ccccc12.Cl (stereo not drawn)	94	6	41
CCOC(=O)c1cccc(NC(=N)Nc2nc(C)cc(NCCc3ccccc3)n2)c1	100	72	21
CC[C@H](C)CNC(=O)c1ccnc(-c2cccc(CN3CCC(N4CCCC4)CC3)c2)c1.O=C(O)C(F)(F)F	97	12	0
CN(C1CCC(NC(=O)/C=C/c2ccccc2)CC1)C1CC2(CCN(C(=O)OC(C)(C)C)CC2)c2ccccc21 (stereo not drawn)	95	95	16
O=C(Cn1c(CCc2cccc(F)c2F)nc(=O)c2ccccc21)N(Cc1ccc(-c2ccc(C(F)(F)F)cc2)cc1)C1CCN(C2=NCCS2)CC1.O=C(O)C(O)C(O)C(=O)O	81	85	62
Cc1noc(C)c1-c1cccc(CNCc2ccc(-c3ccc(-c4nc5cc(F)ccc5[nH]4)s3)cc2)c1.O=C(O)C(F)(F)F	100	93	45
CC(C)(C)OC(=O)NCC(=O)N(Cc1ccccc1)Cc1ccccc1	97	93	0
COc1ccccc1C1CC(c2ccccc2)=NN1C(=O)c1ccccc1 (stereo not drawn)	100	93	13
Cc1ncccc1C(=O)Nc1cccc(-c2cccc(-c3nc4cccc(C)c4[nH]3)c2)c1	93	69	6
COc1ccc(NC(=O)Nc2ccc(-c3cccc(-c4nc5cccc(C)c5[nH]4)c3)cc2)cc1	100	75	33
CCc1cc(Br)c2c(c1)C(NCCCNc1cc(=O)c3ccccc3[nH]1)CCN2 (stereo not drawn)	94	20	13
CC1CCN(c2nc(C(=O)Nc3cccc4c3CCCC4)c(C(C)C)s2)CC1.O=C(O)C(F)(F)F	96	49	14
COc1ccc2nccc([C@@H](O)CN3CCC(NC(=O)c4ccc(-c5ccc(C#N)cc5)cc4)CC3)c2c1	100	91	42

SMILES	Inhibition (Plasmodium falciparum [1]) [%]	Inhibition (Plasmodium falciparum [2]) [%]	Inhibition (HepG2) [%]
CCOCc1cnc(C)nc1NCC(=O)c1c(C)[nH]c2cc(C)ccc12.I	89	76	8
CCCCN1CCN(CC(O)CNC(=O)Nc2ccc(Cl)cc2)CC1.O=C(O)C(F)(F)F (stereo not drawn)	100	99	17
CC(=O)Nc1nc(C(=O)Nc2cccc(-c3ccc(-c4nc5cccc(C)c5[nH]4)s3)c2)cs1	100	67	14
COc1cccc(CNC(=O)c2ccnc(-c3cccc(CN(C)C4CCN(C)CC4)c3)c2)c1.O=C(O)C(F)(F)F	100	46	19
O=C(Nc1ccc2c(c1)OCO2)NC1CCN(c2ccnc(Nc3ccc(F)cc3)n2)C1 (stereo not drawn)	100	89	5
CN1CCN(c2cc3c(Nc4ccc5c(cnn5Cc5ccccc5)c4)ncnc3cn2)CC1	88	35	9
COc1cccc(CN2CCCC(OC(c3ccc(F)cc3)c3ccc(F)cc3)C2)c1O (stereo not drawn)	95	95	8
COc1ccc(N2CCN(CCCCNC(=O)c3ccc(NC(=O)c4ccc(Cl)c(Cl)c4)cc3)CC2)c(OC)c1	100	98	23
CC(Cc1ccc(OCCN2CCN(c3cccc(Cl)c3)CC2)cc1)NCC(O)c1cccc(Cl)c1.Cl (stereo not drawn)	93	91	48
COc1cccc2cc(C(=O)N[C@@H](CC(C)C)C(=O)NC3CC[C@@H](C)N(C(=O)Nc4ccncc4)CC3=O)oc12 (stereo partly drawn)	95	90	7
CC(=O)Nc1ccc(CN(Cc2ccc(F)cc2)Cc2cccc(Oc3ccccc3)c2)cc1	88	82	0
Nc1ccc(-c2ccc3ccnc(N)c3c2)cn1.O=C(O)C(F)(F)F	100	100	43
CCCc1ccc(NC(=O)c2ccc(CN3CCCN(CC4CCCCC4)CC3)cc2)cc1.O=C(O)C(F)(F)F	95	41	49
CCCCNc1ccc(C(=O)NC2CCN(C[C@H](O)c3ccnc4ccc(OC)cc34)CC2)cc1	90	64	12
O=C(NC1CCC1)C1CCN(C(c2ccccc2)c2cc(F)cc(F)c2)CC1 (stereo not drawn)	94	72	0
